# Results: PubChem BioAssay AID2796 (The Scripps Research Institute Molecular Screening Center, 2010)
# In all, about 320,000 compounds went through this assay and about 8,000 (2.5%) were called active. What follows is part of a selection rich in actives, with near analogues and random picks from the rest. A number with no mark means an inactive call. Rule as the data show it: active = activation above about 47%; inactive = the rest.
# Target: Aryl hydrocarbon receptor (Homo sapiens) (UniProt P35869)
# Assay: AHR activators, primary screen, cell-based, luminescence, luciferase reporter, human (AID 2796);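 also: 0% = vehicle wells and 100% = reference agonist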
# Details: AHR-responsive luciferase reporter cells, at 5 µM, stronger effect = higher value
# Chain of Aryl hydrocarbon receptor (Homo sapiens) (P35869 whole entry, looked up): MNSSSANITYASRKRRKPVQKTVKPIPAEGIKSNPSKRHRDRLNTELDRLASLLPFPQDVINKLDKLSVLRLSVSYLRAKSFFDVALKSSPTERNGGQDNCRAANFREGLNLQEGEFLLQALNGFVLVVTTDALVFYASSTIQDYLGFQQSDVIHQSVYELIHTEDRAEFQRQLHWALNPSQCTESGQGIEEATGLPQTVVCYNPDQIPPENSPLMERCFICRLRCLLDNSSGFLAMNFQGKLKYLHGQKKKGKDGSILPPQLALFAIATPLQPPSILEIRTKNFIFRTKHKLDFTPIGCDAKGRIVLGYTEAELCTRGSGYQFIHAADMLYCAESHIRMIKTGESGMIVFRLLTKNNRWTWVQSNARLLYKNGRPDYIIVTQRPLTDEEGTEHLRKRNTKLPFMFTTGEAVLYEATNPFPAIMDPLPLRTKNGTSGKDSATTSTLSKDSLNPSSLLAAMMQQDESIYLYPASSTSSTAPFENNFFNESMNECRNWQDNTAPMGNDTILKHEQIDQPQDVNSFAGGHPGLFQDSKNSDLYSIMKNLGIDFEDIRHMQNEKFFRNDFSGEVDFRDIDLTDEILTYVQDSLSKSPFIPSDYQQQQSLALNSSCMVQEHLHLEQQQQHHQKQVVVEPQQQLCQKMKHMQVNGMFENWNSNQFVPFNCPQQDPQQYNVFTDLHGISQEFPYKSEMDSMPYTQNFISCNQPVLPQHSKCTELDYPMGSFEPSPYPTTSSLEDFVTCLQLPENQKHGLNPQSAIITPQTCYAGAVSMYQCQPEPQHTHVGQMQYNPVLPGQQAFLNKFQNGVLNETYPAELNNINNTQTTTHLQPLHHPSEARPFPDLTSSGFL
row,SMILES,activation
1,CC(=O)n1cc([C@H]2C=C(C(=O)N3CCOCC3)O[C@@H](OCc3ccc(CO)cc3)C2)c2ccccc21,3.74%
2,CN(C)CCN(C(=O)C1CCCCC1)c1nc2cc3c(cc2s1)OCO3,4.17%
3,COc1cccc(C2=CC(=O)C[C@H](c3ccc(OC)c(OC)c3)C2)c1,2.2%
4,COc1ccc(C(CNC(=O)c2cccc(S(=O)(=O)Nc3ccccc3Cl)c2)N2CCOCC2)cc1 (stereo not given),8.55%
5,Cc1ccc(Cl)cc1NC(=O)COC(=O)C1CCCCC1,0.36%
6,O=C(CNC(=O)c1ccc2ccccc2c1)Nc1ncccc1O,10.7%
7,CN(Cc1ccccc1)C(=O)C(=O)c1cn(CC(=O)N2CCCC2)c2ccccc12,0.47%
8,Cc1cc2nc(-c3ccc(NC(=O)c4cccnc4)cc3)oc2cc1C,-6.99%
9,S=c1[nH]nc(-c2cc(-c3ccccc3)n[nH]2)n1/N=C/c1c2ccccc2cc2ccccc12,63.2% (active)
10,O=C(N/N=C\c1cccc(Br)c1)c1ccccc1-n1cccc1,64.9% (active)
11,COc1cccc(CNc2ncc(-c3ccccc3)n2C)c1,8.66%
12,O=C(CCNS(=O)(=O)c1ccccc1)NCCSc1ccc(Br)cc1,-0.18%
13,O=C(Nc1cccnc1)c1ccc2c(c1)OCO2,51.4% (active)
14,CC(C)(C)OC(=O)C[C@@H]1C/C=C\C[C@@H](CC(=O)N(CCO)Cc2ccccc2)C(=O)N[C@H](Cc2ccccc2)COC1=O,2.29%
15,COc1c(Cl)cc(C(=O)Nc2ccc(Cl)cn2)cc1Cl,67.2% (active)
16,Fc1ccc(NC(=S)N2CCc3[nH]c4ccccc4c3C2)cc1,5.41%
17,O=C(CSc1n[nH]c(-c2cccnc2)n1)Nc1ccnc2ccccc12,8.3%
18,O=C(COC(=O)c1ccc2c(c1)OCCO2)NCc1ccccc1Cl,-0.15%
19,O=C(CN1CCN(S(=O)(=O)c2cccc(Cl)c2)CC1)N1CCCCC1,-1.59%
20,COc1ccc(N2CCN(S(=O)(=O)c3cc4c5c(c3)C(C)C(=O)N5CCC4)CC2)cc1 (stereo not given),-1.29%
21,C=CCN(C(=O)c1cc(C)cc(C)c1)C1(C(=O)Nc2ccccc2)CCN(C(C)C)CC1,5.4%
22,COc1ccccc1-c1nnc(NC(=O)c2ccc3ncsc3c2)o1,48.6% (active)
23,Cc1cccc(NC(=S)Nc2ccc(Cl)c(Cl)c2)c1,2.86%
24,O=C(COc1ccc(F)cc1Br)NCC1COc2ccccc2O1 (stereo not given),2.44%
25,COc1cc(OC)c(N2CC(C(=O)Nc3cc(Cl)ccc3N3CCOCC3)CC2=O)cc1Cl (stereo not given),-0.04%
